Compound activity: PubChem BioAssay, National Center for Advancing Translational Sciences (NCATS)
HepG2 tox: qHTS for Inhibitors of TGF-b: Cytotox Counterscreen. HepG2 CAGA-GFP viability, ATP luminescence, 18 h. Potency, µM (highest dose often 46.1 µM), hits mostly cytotoxic. 0.76% of 410,000 active. AID 588856, 2011
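HepG2 CAGA-GFP cells (1000/well, DMEM with 1% FBS) received compound, then TGF-beta at 500 pg/mL final, and were incubated 18 hours at 37 degrees C. Viability was read by CellTiter-Glo luminescence. Media-only wells were set as complete cell-killing and DMSO as no toxicity.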
ATXN2 expr inh: Primary qHTS for Inhibitors of ATXN expression; Potency, µM (doses to about 57 µM), hits mostly inhibitors; HEK-293 ATXN2-luciferase reporter, luminescence, 24 h; 0.72% of 360,000 active; AID 1745845, 2022; note: nearly all actives have a fitted effect of over 55% in size
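qHTS (up to 57 uM final) was run with 24 h compound exposure of reporter cells at 37 °C. Each well was multiplexed: SteadyGlo luminescence measured ATXN2-luciferase expression after a fluorogenic Gly-Phe-AFC viability readout (25 uM final).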
LDHA block: qHTS assay for inhibitors of human lactate dehydrogenase; L-lactate dehydrogenase A chain (Homo sapiens), P00338; 0.15% of 480,000 active; purified LDHA, NADH/diaphorase-resazurin fluorescence; stronger effect = lower value; activity change, % (values are at about 110 or 230 µM); in the data active = activity change below about -30%; inconclusive = mostly about -25% to -30%
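Human LDH5 at 2 nM final in Tris HCl pH 7.4 with 0.06 mM NADH and 0.2 mM pyruvate, reacted 5 minutes at room temperature. Remaining NADH coupled via diaphorase/resazurin; resorufin fluorescence read at 0 and 20 minutes, normalized to enzyme-free and DMSO wells.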
TGFb SMAD3 inh: qHTS for Inhibitors of TGF-b. 1.2% of 410,000 active. HepG2 CAGA-GFP TGF-b/SMAD3 reporter, GFP fluorescence, 18 h; TGF-beta stimulated, 500 pg/mL final. Potency, µM (series often up to 46.1 µM), actives largely listed as inhibitors; note: nearly all actives have a fitted effect of over 65% in size
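HEPG2 CAGA-GFP reporter cells (1000/well, DMEM with 1% FBS) received compounds, then recombinant TGF-beta at 500 pg/mL final for 18 hours at 37 degrees C. Per-cell GFP summed per well was normalised to unstimulated and stimulated DMSO controls before curve fitting.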
S2 tox: Viability Counterscreen for Primary qHTS for Inhibitors of ATXN expression; S2 cells (HEK-293 line with an ATXN2-luciferase reporter) viability, CellTiter-Fluor protease fluorescence, 24 h; Potency, µM (top dose mostly 56.7 µM), most hits filed as cytotoxic; 0.49% of 400,000 active; AID 651635, 2014; note: nearly all actives have a fitted effect of over 40% in size
mIDH1 inhibitor: qHTS for Inhibitors of mutant isocitrate dehydrogenase 1 (IDH1): qHTS; Isocitrate dehydrogenase [NADP] cytoplasmic (Homo sapiens), O75874; IDH1-R132H enzyme, NADPH consumption, diaphorase/resazurin fluorescence; Potency, µM (series often up to 76.6 µM), usual class: inhibitors; 0.093% of 390,000 active; AID 602179, 2012; note: nearly all actives have a fitted effect of over 65% in size
Target sequence (O75874 whole entry R132H, stated change not applied): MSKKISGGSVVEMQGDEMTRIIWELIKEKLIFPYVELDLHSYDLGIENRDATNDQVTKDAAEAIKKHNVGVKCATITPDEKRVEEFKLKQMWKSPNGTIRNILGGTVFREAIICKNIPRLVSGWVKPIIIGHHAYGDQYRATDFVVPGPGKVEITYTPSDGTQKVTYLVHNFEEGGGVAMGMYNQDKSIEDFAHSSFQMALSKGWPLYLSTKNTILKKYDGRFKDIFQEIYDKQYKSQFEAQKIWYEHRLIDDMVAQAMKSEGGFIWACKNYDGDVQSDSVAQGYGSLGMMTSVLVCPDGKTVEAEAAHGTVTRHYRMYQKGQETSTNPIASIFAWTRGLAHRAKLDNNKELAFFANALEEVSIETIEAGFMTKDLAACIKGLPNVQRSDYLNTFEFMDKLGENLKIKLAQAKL
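IDH1-R132H (0.5 ug/mL dispensed) in pH 7.5 Tris buffer was preincubated 30 min with compound, then given a substrate mix of 0.016 mM NADPH and 2 mM alpha-KG for 80 min at room temperature; remaining NADPH was read by diaphorase/resazurin fluorescence.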
Hits are given with their value; 0 = inactive; ? = inconclusive; - = not tested or not shown. Shown are actives, neighbours in structure and some others; about 2.2% of the full set was active somewhere. Unless noted, calls come from the whole dose curve; as a rule, active = well fitted curve in the direction sought with a large enough effect; inconclusive = small, poorly fitted or top-dose-only effect, or another doubt; inactive = no such curve, though single readings can be large; an effect the other way counts as inactive or inconclusive.

SMILES	HepG2 tox	ATXN2 expr inh	LDHA block	TGFb SMAD3 inh	S2 tox	mIDH1 inhibitor
CCOCCCNC(=O)/C(C#N)=C/c1ccc(-c2ccc(S(=O)(=O)N3CCOCC3)cc2)o1	0	0	0	0	0	0
CCCNc1c(NC(=O)Nc2ccccc2OCC)c(=O)oc2ccccc12	-	-	-30.0	-	-	-
CSc1ccc(CNC(=O)C2CCCN(S(=O)(=O)N(C)c3ccc(F)cc3)C2)cc1 (configuration not stated)	0	-	0	4.5µM	-	0
CCN(CC)CCn1c2ccccc2c2cnc(N)c(C#N)c21	0	14µM	0	0	0	0
CCc1nc2ccccc2c(=O)n1NC(=O)c1c(O)c2ccccc2n(CC)c1=O	0	0	-40	0	0	0
CCCn1c(=NC(=O)CS(=O)(=O)c2ccccc2)sc2cc(S(C)(=O)=O)ccc21	0	0	0	0	0	0
O=C(O)CCNc1ccc(NCCC(=O)O)c2c1C(=O)c1ccccc1C2=O	0	-	0	0	?	0
COc1cccc(NC(=S)NC(=O)/C=C/c2ccc(F)cc2)c1	0	0	0	0	0	0
CC(=O)c1c(N2CCN(Cc3ccccc3)CC2)nc(=S)n(-c2ccccc2)c1C	0	0	0	0	0	0
CCN1CCC(N(Cc2ccc3c(c2)OCO3)C(=O)Nc2ccccc2OC)CC1	0	0	0	0	0	0
Cc1ccc(OCCSc2nnc(-c3cccs3)n2C)cc1	0	0	0	0	?	0
CNc1nccc(-c2cccnc2Oc2cc(C(=O)Nc3cccc(C(F)(F)F)c3)ccc2C)n1	-	24µM	-	-	-	-
COC(=O)Cn1c(=O)n(CCc2ccccc2)c(=O)c2c3c(sc21)CCCC3	0	0	0	0	0	0
COC(=O)C1C(O)=C(C(C)=N)C(=O)CC1(C)C (configuration not stated)	0	0	0	0	0	0
Cc1ccc(Cl)cc1N1CCN(S(=O)(=O)c2c(C)noc2C)CC1	0	0	0	0	0	0
Cc1cc(C(=O)CSc2nc3ccccc3[nH]2)c(C)n1CC1CCCO1 (configuration not stated)	0	?	0	?	18µM	0
C#CCN1C=CC(=O)[C@@H](OC(=O)Nc2ccc(Br)cc2)[C@H]1c1ccccc1Br	0	?	0	12.6µM	?	0
C=C1C(=O)[C@]23C[C@H]1CCC2[C@@]1(C)C(C[C@@H]3O)[C@](C)(C(=O)OC)CC[C@@H]1O (some centres not stated)	5µM	1.6µM	0	0.79µM	-	-
CC(=O)Nc1ccc(S(=O)(=O)Nc2c(C)nn(-c3ccccc3)c2C)cc1	0	0	0	0	?	0
Cc1cc(NC(c2ccc(Cl)cc2)c2ccc3cccnc3c2O)no1 (configuration not stated)	0	3.2µM	0	?	?	0
CC1C(c2ccccc2)N(C)C(c2ccccc2)CC1(O)c1ccccc1 (configuration not stated)	22.4µM	?	0	?	?	0
CC(C)N(CC(=O)Nc1ccc(Cl)cc1C(F)(F)F)C(=O)CCl	0	19µM	0	?	?	0
CCC(=O)Nc1cc(SCCO)cc([N+](=O)[O-])c1	0	0	0	0	0	0
Cc1ccc(NC(=S)N(CCN(C)C)C(C)c2ccco2)cc1Cl (configuration not stated)	0	-	0	17.8µM	0	0
CCc1nnc(SCC(=O)Nc2ccc(OC)c(OC)c2)c2cc3occc3n12	0	-	0	0	-	0
CC1CN(C2CCN(S(=O)(=O)c3ccc(F)cc3)CC2)CC(C)O1 (configuration not stated)	0	0	0	0	0	0
CN1CCN(c2ccc(NC(=O)c3ccc(-c4ccc(Cl)cc4)o3)cc2)CC1	16µM	?	0	?	-	0
CC(=O)Nc1ccc(NC(=O)Nc2cccc(Cl)c2)cc1	0	0	0	0	0	0
COc1cc(OC)c2c(-c3cccc(-c4ccc(N(C)C)cc4)c3)cc(=O)oc2c1	0	0	0	1.1µM	0	0
O=C(NCCCN1CCN(CCCNC(=O)c2cc([N+](=O)[O-])ccc2Cl)CC1)c1cc([N+](=O)[O-])ccc1Cl	0	0	0	0	0	0
